Here are results for eight compounds from PubChem BioAssay (Tox21).

A number with no mark means an inactive call. Records with an inconclusive call do not appear. Active and inactive are the calls of the source. Unless noted, calls come from the whole dose curve; as a rule, active = well fitted curve in the direction sought with a large enough effect in the repeat runs; inconclusive = weak or mixed curves; inactive = no such curve, though single readings can be large; an effect the other way counts as inactive or inconclusive.

A short description of assay [1]: qHTS assay to identify small molecule antagonists of the estrogen related receptor (ERR) signaling pathway from Tox21 library - cell viability counter screen (AID 1224834). Note: nearly all actives have a fitted effect of over 30% in size. Note: potency is the fitted concentration of half-maximal effect. The method, boiled down:
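In this quantitative HTS format, ERR cells receive compounds in DMSO and are incubated for 17.5 h at 37 C. Live-cell protease activity is then detected with CellTiter-Fluor.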
A general note: qHTS replaces the single test concentration by a dilution series.

Assay [2] is described as follows: qHTS assay to identify small molecule agonists of the constitutive androstane receptor (CAR) signaling pathway - cell viability counter screen (AID 1224836). Note: nearly all actives have a fitted effect of over 45% in size. The method, boiled down:
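Using CellTiter-Fluor, viability of HepG2 cells harbouring hCAR and CYP2B6-2.2kb was measured following 23 h incubation with a 15-concentration compound series plus PK11195 (0.75 uM final).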

Assay [3] is described as follows: qHTS assay to identify small molecule antagonists of the constitutive androstane receptor (CAR) signaling pathway - cell viability counter screen (AID 1224837). Note: nearly all actives have a fitted effect of over 45% in size. The method, boiled down: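 In quantitative HTS format, compounds at 15 concentrations were applied to HepG2 cells double-transfected with hCAR and CYP2B6-2.2kb under 50 nM CITCO stimulation; live-cell protease activity was read after 23 hr via CellTiter-Fluor.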

The target of assay [4] is Nuclear receptor subfamily 1 group I member 3 (Homo sapiens) (UniProt Q14994). Put plainly: qHTS assay to identify small molecule antagonists of the constitutive androstane receptor (CAR) signaling pathway (AID 1224838). Note: nearly all actives have a fitted effect of over 40% in size. Note: potency is the fitted concentration of half-maximal effect. The method, boiled down:
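CITCO-stimulated (50 nM final) HepG2 cells stably transfected with hCAR and CYP2B6-2.2kb luciferase were exposed to compounds at 15 concentrations for 24 h at 37 C/5% CO2. A luciferase reagent was added and luminescence recorded after 30 min.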

Assay [5] shares this target. Put plainly: qHTS assay to identify small molecule agonists of the constitutive androstane receptor (CAR) signaling pathway (AID 1224839).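 For activation: HepG2 cells stably carrying human CAR and a CYP2B6 luciferase reporter.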 Note: nearly all actives have a fitted effect of over 15% in size. Note: potency is the fitted concentration of half-maximal effect. The method, boiled down: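 Double-stable HepG2 cells (hCAR, CYP2B6-2.2kb) seeded 4 h before compound addition. Exposure 24 h with 0.75 uM PK11195 final. Luciferase detected by ONE-Glo.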
A short description of assay [6]: qHTS assay to identify small molecule antagonists of the estrogen related receptor signaling pathway with the pleiotropic PPARgamma coactivator (PGC) from Tox21 10K library - cell viability counter screen (AID 1224840; active = well fitted cell-killing curve with a large enough effect in the repeat runs, not every such curve was filed as active; note: nearly all actives have a fitted effect of over 40% in size). In short, it runs like this:
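Viability counter screen, PGC/ERR cells: 17.5 h compound exposure at 37 C, CellTiter-Fluor fluorescence endpoint.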

Assay [7] concerns the target Thyrotropin receptor (Homo sapiens) (UniProt P16473). In words: qHTS assay to identify small molecule agonists of the thyroid stimulating hormone receptor (TSHR) signaling pathway (AID 1224843; calls by dose curve; note: nearly all actives have a fitted effect of over 45% in size). The method, boiled down: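 Agonist activity read as cAMP rise via d2/cryptate HTRF competition, 1 h room-temperature detection, in HEK293 cells expressing TSHR. Fifteen-point titrations, each run in triplicate, with a 30 min room-temperature incubation beforehand.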

Assay [8] in a line: qHTS assay to identify small molecule agonists of the hypoxia (HIF-1) signaling pathway - cell viability counter screen (AID 1224844; calls by dose curve; note: nearly all actives have a fitted effect of over 50% in size). In short, it runs like this:
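Same wells as the HIF-1 reporter screen; ME-180 cells carrying HRE-bla, 17 hr treatment at 37C; CellTiter-Glo luminescence read after 30 min at room temperature.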

A short description of assay [9]: qHTS assay to identify small molecule agonists of the hypoxia (HIF-1) signaling pathway (AID 1224846; active = well fitted activation curve with a large enough effect in the signal ratio in the repeat runs, not every such curve was filed as active; the % refers to the signal ratio). In short, it runs like this: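 In ME-180 cells bearing an HRE-bla construct, 17 h treatment with DMSO-dissolved compounds at 37C was followed by CCF4-AM loading to quantify reporter induction.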
Assay [10] is described as follows: qHTS RealTime-Glo MT Cell Viability Assay in HepG2 cells - 24 hour (AID 1224867). Note: nearly all actives have a fitted effect of over 50% in size. In short, it runs like this: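 HepG2 cells (600/well) were dispensed with RealTime-Glo reagents, incubated 5 h at 37 °C, then treated with compounds in DMSO for up to 40 h. Nonlytic NanoLuc luminescence reflecting viable cells was read at each stated time point.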
The nature of assay [11]: A CellTox Green Cytotoxicity Assay to monitor cytotoxicity in HEK293 cells - 0 hour (AID 1224869). Note: nearly all actives have a fitted effect of over 50% in size. In short, it runs like this:
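Homogeneous no-lysis format: HEK293 cell suspension mixed with CellTox Green reagent, seeded, incubated 5 h at 37 C/5% CO2, then dosed by pintool with compound in DMSO.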

Assay [12] in a line: qHTS RealTime-Glo MT Cell Viability Assay in HepG2 cells - 40 hour (AID 1224870). Note: nearly all actives have a fitted effect of over 50% in size. In short, it runs like this: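 Real-time viability: cells seeded at 600 per well together with NanoLuc and cell-permeant prosubstrate, compounds added after 5 h incubation. Luminescence tracked at 0, 8, 16, 24, 32 and 40 h of exposure.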
Assay [13] has as its target Luciferin 4-monooxygenase (Photinus pyralis) (UniProt P08659). In words: qHTS assay to identify small molecule inhibitors of firefly luciferase (AID 1224835). Note: nearly all actives have a fitted effect of over 25% in size. Note: potency is the fitted concentration of half-maximal effect. The method, boiled down: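 Inhibition of purified Photinus luciferase is measured by luminescence. Substrate levels (D-luciferin, ATP) sit at their KM values. Each compound is tested in a concentration series.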

Assay [14] in a line: qHTS assay to identify small molecule antagonists of the estrogen related receptor signaling pathway with the pleiotropic PPARgamma coactivator (PGC) from Tox21 10K library (AID 1224841; call rule not given here; note: potency is the fitted concentration of half-maximal effect). In short, it runs like this:
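In the PGC/ERR line, DMSO solutions of test chemicals are pin-delivered to 2,000 cells/well six hours after dispensing. Following eighteen hours' incubation, One-Glo reagent is added and luminescence recorded.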

Assay [15] can be described thus: qHTS assay to identify small molecule agonists of the estrogen related receptor signaling pathway with the pleiotropic PPARgamma coactivator (PGC) from Tox21 10K library (AID 1224842). Note: nearly all actives have a fitted effect of over 15% in size. The method, boiled down: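 Luminescence from One-Glo (30 min, room temperature) measured after PGC/ERR cells had 18 h at 37 C with pinned compound (23 nL in DMSO). Cells had been seeded at 2,000 per well and pre-incubated 6 h.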

Assay [16] in a line: qHTS assay to identify small molecule agonists of H2AX (AID 1224845; active = well fitted activation curve with a large enough effect in the signal ratio in the repeat runs, not every such curve was filed as active; the % refers to the signal ratio). The method, boiled down:
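Phospho-H2AX Ser139 measured by HTRF (ex 320 nm; em 665 and 620 nm) after 24 hr antibody incubation. Compounds, 15 concentrations, 0.76% DMSO, were applied to CHO-K1 cells for 3hr at 37C before lysis.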

A short description of assay [17]: qHTS assay to identify small molecule antagonists of the estrogen related receptor (ERR) signaling pathway from Tox21 library (AID 1224848). Note: nearly all actives have a fitted effect of over 50% in size. Note: potency is the fitted concentration of half-maximal effect. In short, it runs like this: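 Luciferase luminescence (ONE-Glo, 30 min room temperature) was the read-out. Cells of the NTP-supplied ERR line, 2,000 per well, were given 6 h at 37 C before compound addition in DMSO and 18 h exposure at 37 C.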

Assay [18] can be described thus: qHTS assay to identify small molecule agonists of the estrogen related receptor (ERR) signaling pathway from Tox21 library (AID 1224849; calls by dose curve; note: nearly all actives have a fitted effect of over 15% in size). Conditions: ERR reporter cell line, ONE-Glo luciferase, 18 h; at 92.4 µM (top of the series) unless noted. The method, boiled down: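 Reporter cells (ERR, NTP source) treated with Tox21 10K compounds 18 h, 37 C. Readout: ONE-Glo luminescence, 30 min RT.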

Assay [19] in a line: qHTS RealTime-Glo MT Cell Viability Assay in HEK293 cells - 32 hour (AID 1224868). For activity change, negative = cytotoxic: top concentration of the series differs between compounds. Note: nearly all actives have a fitted effect of over 50% in size. Note: potency is the fitted concentration of half-maximal effect. In short, it runs like this:
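HEK293 cells seeded with NanoLuc/prosubstrate reagent, rested 5 h at 37 C, then dosed and kept at 37 C up to 40 h. Nonlytic real-time luminescence from viable cells read at 0, 8, 16, 24, 32 and 40 h.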

Assay [20] is described as follows: qHTS assay to identify small molecule agonists of H2AX - cell viability counter screen (AID 1224847; calls by dose curve; note: top concentration of the series differs between compounds; nearly all actives have a fitted effect of over 30% in size). The method, boiled down:
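Quantitative HTS viability measurement: CHO-K1 wild-type cells in serum (10% FBS) medium, short 3 hr drug exposure at 37C with 0.76% DMSO, CellTiter-Glo luminescent detection.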
% is set by controls: 0 for no effect and ±100 for the full control effect.

Sequence of Nuclear receptor subfamily 1 group I member 3 (Homo sapiens) (Q14994 whole entry, looked up): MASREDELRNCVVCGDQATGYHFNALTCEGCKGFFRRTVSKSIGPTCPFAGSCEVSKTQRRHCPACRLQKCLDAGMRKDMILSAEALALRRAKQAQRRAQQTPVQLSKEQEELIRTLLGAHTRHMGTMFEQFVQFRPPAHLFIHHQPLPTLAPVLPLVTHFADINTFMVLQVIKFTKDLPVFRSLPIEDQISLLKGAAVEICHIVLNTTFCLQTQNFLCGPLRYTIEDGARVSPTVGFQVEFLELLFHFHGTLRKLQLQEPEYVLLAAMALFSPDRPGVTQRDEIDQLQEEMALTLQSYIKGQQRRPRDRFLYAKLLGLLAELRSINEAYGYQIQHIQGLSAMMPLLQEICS
Sequence of Thyrotropin receptor (Homo sapiens) (P16473 whole entry, looked up): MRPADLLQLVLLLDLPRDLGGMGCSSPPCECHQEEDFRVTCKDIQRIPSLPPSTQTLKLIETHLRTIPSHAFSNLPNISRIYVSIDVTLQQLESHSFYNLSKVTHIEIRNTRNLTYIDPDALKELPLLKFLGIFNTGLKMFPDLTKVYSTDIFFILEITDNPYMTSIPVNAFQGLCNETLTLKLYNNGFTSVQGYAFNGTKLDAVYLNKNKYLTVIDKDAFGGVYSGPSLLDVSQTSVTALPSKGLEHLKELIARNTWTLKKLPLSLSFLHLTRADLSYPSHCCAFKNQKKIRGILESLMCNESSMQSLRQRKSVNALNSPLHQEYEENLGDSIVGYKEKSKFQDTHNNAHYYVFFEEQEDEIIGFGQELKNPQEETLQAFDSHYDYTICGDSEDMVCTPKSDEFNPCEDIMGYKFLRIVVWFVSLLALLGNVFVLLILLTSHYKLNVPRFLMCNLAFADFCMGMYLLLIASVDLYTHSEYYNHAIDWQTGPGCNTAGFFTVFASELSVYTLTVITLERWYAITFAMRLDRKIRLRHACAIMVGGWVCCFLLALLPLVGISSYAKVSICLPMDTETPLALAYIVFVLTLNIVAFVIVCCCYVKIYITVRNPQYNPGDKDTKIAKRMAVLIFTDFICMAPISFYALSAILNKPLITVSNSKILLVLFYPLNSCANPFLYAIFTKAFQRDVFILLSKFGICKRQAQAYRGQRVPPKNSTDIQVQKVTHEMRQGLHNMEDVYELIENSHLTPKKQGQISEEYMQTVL
Sequence of Luciferin 4-monooxygenase (Photinus pyralis) (P08659 whole entry, looked up): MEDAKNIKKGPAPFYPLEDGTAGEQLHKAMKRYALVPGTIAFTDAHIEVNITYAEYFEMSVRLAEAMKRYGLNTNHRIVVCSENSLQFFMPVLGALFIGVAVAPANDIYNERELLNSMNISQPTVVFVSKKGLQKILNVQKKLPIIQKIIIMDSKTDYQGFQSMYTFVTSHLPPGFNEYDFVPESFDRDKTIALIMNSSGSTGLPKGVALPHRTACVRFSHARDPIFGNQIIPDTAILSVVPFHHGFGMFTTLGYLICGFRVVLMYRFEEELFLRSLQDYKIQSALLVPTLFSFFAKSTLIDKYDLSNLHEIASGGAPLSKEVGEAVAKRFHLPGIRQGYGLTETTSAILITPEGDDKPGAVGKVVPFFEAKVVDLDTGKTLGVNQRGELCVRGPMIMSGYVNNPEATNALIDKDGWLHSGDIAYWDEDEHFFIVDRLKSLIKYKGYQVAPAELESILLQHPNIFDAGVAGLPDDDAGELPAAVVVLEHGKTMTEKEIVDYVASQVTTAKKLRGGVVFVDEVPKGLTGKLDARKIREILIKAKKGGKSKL

Turning to `CCc1cccc(N(C)C(N)=Nc2cccc3ccccc23)c1`, the Potency result in [1], in [2], in [3], in assay [4], in [5] and in [6] was “inactive” throughout. For the same compound, the Potency result in assay [7], in assay [8], in assay [10], in assay [11] and in assay [12] was “inactive” throughout. Moreover, the call in assay [9] was inactive.
For the compound `NC(=O)Cn1c(=O)cc(CCN2CCN(c3nccc4sccc34)CC2)c2ccc(F)cc21`, the Potency in [1] was 48.6 µM (active); in assay [13] it was 44.8 µM (active); in assay [14], 61.1 µM (active); in [17], 54.5 µM (active); in assay [19], 43.6 µM (active). The Potency entry in [15], in assay [8], in assay [16], in assay [11] and in assay [12] was “inactive” each time. Moreover, the compound was called inactive in assay [9]. For the same compound, the activity change, positive = activation in [18] was -34.9%.
`C=CCCCCCCCCCCCCCCCC`: the activity change, negative = inhibition in assay [13] was 0.644% [at 10.5 µM]. The viability change, negative = cytotoxic in assay [2] is -0.127% [at 8.39 µM]; in assay [6], 2.55% [at 8.39 µM]. For the same compound, the activity change, negative = cytotoxicity in assay [3] was 3.23% [at 8.39 µM]; in [8] it was 3.26% [at 6.97 µM]; in assay [20], 0.307% [at 14 µM]; in assay [10] it was 0.0094% [at 6.97 µM]. Besides, the results for the activity, negative = inhibition in assay [4], in [14] and in assay [17] were 0.748% [at 8.39 µM], -28.3% [at 8.39 µM] and 6.89% [at 8.39 µM], respectively. In addition, the activation in [5] was -5.43% [at 8.39 µM]; in assay [15] it was 0.156% [at 8.39 µM]; in assay [7], -8.53% [at 8.39 µM]; in [9], 0.0723% [at 7.01 µM]. Also, the activation (H2AX phosphorylation) in [16] is -2.87% [at 14 µM]. Besides, the activity change, positive = activation in assay [18] is 3.59% [at 8.39 µM]. For the same compound, the activity change, negative = cytotoxic in assay [19] was -11.9% [at 6.97 µM]; in assay [12], 26.4% [at 6.97 µM]. Further, the cytotoxicity in [11] is -3.01% [at 6.97 µM].
Take `O=C(CCCN1CCC(O)(c2ccc(Br)cc2)CC1)c1ccc(F)cc1`: the Potency result in [13], in [2], in [3], in assay [5], in assay [6] and in assay [7] was “inactive” each time. For the same compound, the Potency result in [8], in assay [16], in [20] and in assay [11] was “inactive” each time. Moreover, the Potency is 33.5 µM (active) in [4] and 9.52 µM (active) in [19].
For `NC(=O)N(O)[C@@H]1COc2cc(OCc3ccccc3)ccc21`, the Potency in [13] is 1.12 µM (active); in assay [5], 0.193 µM (active). Moreover, the Potency result in assay [2], in assay [3], in assay [4], in [7], in assay [8] and in assay [16] was “inactive” each time. For the same compound, the Potency entry in [11] and in assay [12] was “inactive” in each case. In addition, the compound was classed as inactive in assay [9].
In the case of `COc1ccc(C(=O)c2cccc(O)c2)c(OC)c1`, the Potency result in assay [13], in assay [2], in assay [3], in assay [4], in assay [5] and in assay [8] was “inactive” each time. For the same compound, the Potency result in assay [20], in assay [10], in [19], in [11] and in assay [12] was “inactive” throughout. In addition, in assay [9], the call was inactive.
Consider `CCCC1C(CC)=CC(CC)=CN1c1ccccc1` (stereo not given), for which the Potency result in assay [13], in assay [2], in [3], in assay [4], in assay [6] and in assay [15] was “inactive” each time. Further, the Potency entry in assay [7], in assay [8], in [16], in [20], in assay [10] and in assay [11] was “inactive” throughout. In addition, the Potency result in [12] is “inactive”. For the same compound, the Potency in assay [5] was 19.3 µM (active); in [14] it was 34.4 µM (active); in assay [17], 43.3 µM (active); in [19], 13.8 µM (active). Further, the compound was classed as inactive in assay [9]. Further, the activity change, positive = activation in assay [18] was -47.2%.
As to `C=CCNc1nc(NCC=C)nc(N2CCN(C(c3ccc(F)cc3)c3ccc(F)cc3)CC2)n1`, the Potency entry in assay [13], in assay [2], in [3], in assay [4], in assay [5] and in [6] was “inactive” throughout. Also, the Potency result in [7], in [8], in assay [16], in assay [10], in assay [19] and in assay [12] was “inactive” in each case. Besides, the outcome in [9] was inactive.
